From PubChem BioAssay
G9a block – G9a (human) methyltransferase inhibition; Q96KQ7; G9a H3K9 monomethylation, AlphaScreen, 2 h; Potency, µM (top dose mostly 102 µM), inactives show top-dose activity, negative = inhibition, hits mostly inhibitors; 350,000 compounds, 8.8% hits; note: % is set by controls: 0 for no effect and ±100 for the full control effect; nearly all actives have a fitted effect of over 75% in size
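Readings reflect AlphaScreen signal from monomethyl-H3K9 antibody detection. HMT at 20 nM; substrate b-H3K9 500 nM; cofactor SAM 20 uM; 2 h RT reaction; compounds tested as titrations in qHTS with 15 min preincubation.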
JMJD2A Tudor – inhibitors of human JMJD2A Tudor domain; AlphaScreen JMJD2A-Tudor / H3K4me3 peptide binding; O75164; Potency, µM (titrated, usually from 114 µM), for the others: at the top dose activity change, negative = inhibition, most hits filed as inhibitors; 390,000 compounds, 4.4% hits; note: % is set by controls: 0 for no effect and ±100 for the full control effect; nearly all actives have a fitted effect of over 50% in size
PLK1 PBD inh – blocks phosphopeptide binding to human PLK1 polo-box domain; AID 720504; Potency, µM, without a hit: max response, negative = inhibition, usual class: inhibitors; Plk1 PBD binding of FITC phosphopeptide, fluorescence polarization; P53350; 360,000 compounds, 2.8% hits; note: series mostly up to about 57 µM; % is set by controls: 0 for no effect and ±100 for the full control effect; nearly all actives have a fitted effect of over 65% in size
Target sequence (P53350 whole entry, looked up, the tested form may be a part): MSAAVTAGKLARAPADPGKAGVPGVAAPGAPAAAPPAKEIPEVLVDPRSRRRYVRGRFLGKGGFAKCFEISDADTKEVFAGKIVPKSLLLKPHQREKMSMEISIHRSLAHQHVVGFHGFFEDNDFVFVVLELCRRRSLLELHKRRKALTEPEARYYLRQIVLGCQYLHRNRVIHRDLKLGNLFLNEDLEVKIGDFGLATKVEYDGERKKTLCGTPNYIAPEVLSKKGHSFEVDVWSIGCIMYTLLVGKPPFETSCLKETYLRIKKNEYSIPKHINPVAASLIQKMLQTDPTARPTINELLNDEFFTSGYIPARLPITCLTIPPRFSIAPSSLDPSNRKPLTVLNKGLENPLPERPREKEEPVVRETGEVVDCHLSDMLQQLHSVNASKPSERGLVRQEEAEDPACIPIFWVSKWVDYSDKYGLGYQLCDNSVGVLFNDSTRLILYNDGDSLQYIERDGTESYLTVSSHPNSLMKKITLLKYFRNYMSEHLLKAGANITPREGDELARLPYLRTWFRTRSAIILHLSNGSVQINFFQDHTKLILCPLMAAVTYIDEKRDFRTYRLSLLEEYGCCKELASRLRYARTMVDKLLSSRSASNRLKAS
BAZ2B block – blocks human BAZ2B | Q9UIF8 | AlphaScreen BAZ2B-H3K14Ac peptide displacement | Potency, µM (titrated, usually from 114 µM), for the others: top-dose activity change, negative = inhibition, actives largely listed as inhibitors | 360,000 compounds, 4.4% hits | AID 504333; note: % is set by controls: 0 for no effect and ±100 for the full control effect; nearly all actives have a fitted effect of over 60% in size
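Multi-concentration screen (max 110 uM) measuring displacement of acetylated histone H3 peptide from BAZ2B by AlphaScreen, using 50 nM protein, 50 nM peptide and 10 ug/mL streptavidin donor plus Ni-chelate acceptor beads.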
HP1b binding inh – HP1-beta chromodomain-methylated histone interaction inhibition; P83916; AlphaScreen HP1-beta / biotin-H3K9me3 peptide binding; Potency, µM (doses to about 114 µM), for the others: at the highest dose activity change, negative = inhibition, usual class: inhibitors; 390,000 compounds, 0.56% hits; note: nearly all actives have a fitted effect of over 70% in size
Target sequence (P83916 whole entry, looked up): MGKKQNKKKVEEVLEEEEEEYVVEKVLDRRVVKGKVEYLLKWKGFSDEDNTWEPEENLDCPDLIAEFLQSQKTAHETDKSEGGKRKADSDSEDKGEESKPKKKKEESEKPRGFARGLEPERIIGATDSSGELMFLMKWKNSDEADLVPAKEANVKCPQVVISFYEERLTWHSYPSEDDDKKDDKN
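HP1-beta protein (50 nM final) preincubated 30 min at room temperature with biotinylated H3(1-18)K9me3 peptide (50 nM) in PBS pH 7.4, 0.01% Tween-20, then compound added for 30 min. AlphaScreen streptavidin donor/nickel chelate acceptor beads (10 ug/mL final), 30 min dark, luminescence read.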
Sfp PPTase inh – Sfp phosphopantetheinyl transferase inhibition; Biochemical Sfp PPTase activity, qHTS; Potency, µM, for inactives: largest response in the series, negative = inhibition, usual class: inhibitors; 310,000 compounds, 3.5% hits; AID 1490;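 note: the enzyme is Sfp with the accession as filed and its product quenches rhodamine fluorescence; 0% = enzyme reaction without inhibitor and -100% = no enzyme wells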
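Fluorescence-quenching assay: 15 nM Sfp-PPTase preincubated 15 min at room temperature with compound, then 5 uM rhodamine-CoA and 12.5 uM BHQ-2-labelled YbbR peptide added. Fluorescence (ex 525/em 598 nm) read at start and after 30 min; difference gives rate.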
An asterisk follows results filed as active; ? = inconclusive; . = no result shown; [ ] = remark or other dose. Sampled rows, rich in hits. Any-hit rate of the full collection: about 12%. Calls come from the whole dose curve; as a rule, active = well fitted curve in the direction sought with a large enough effect; inconclusive = small, poorly fitted or top-dose-only effect, or another doubt; inactive = no such curve, though single readings can be large; an effect the other way counts as inactive or inconclusive. Potency is the fitted concentration of half-maximal effect.

SMILES	G9a block	JMJD2A Tudor	PLK1 PBD inh	BAZ2B block	HP1b binding inh	Sfp PPTase inh
COC(=O)C(c1cc(OC)c(O)c(OC)c1)(N1CCNC(C)C1)C(F)(F)F (centres undefined)	10µM*	27.8%	-12.1%	-4.9%	37.3%	-13.7%
CCC(=O)c1ccc(OC(=O)c2cnccn2)cc1	?	-6.4%	?	-31.2%	54.6%	3.5%
NC(=S)NN=C(c1ccc(Br)cc1)C1CC1	.	0.794µM*	-2.0%	.	?	.
COc1ccc(OC)c(C(=O)NC(CC(N)=O)c2ccc(N3CCN(c4ccc(F)cc4)CC3)c([N+](=O)[O-])c2)c1 (centres undefined)	?	?	29.9µM*	-25.8%	?	2.8%
N[C@H](Cc1cc(I)c(Oc2ccc(O)c(I)c2)c(I)c1)C(=O)O	40.8%[21.5 µM]	.	.	.	.	33.0%
O=C(Oc1oc(-c2ccco2)nc1C=Nc1ccccc1)c1ccoc1	7.08µM*	-23.8%	4.74µM*	-18.5%	29.4%	20µM*
CCc1nc2c(OCc3ccccc3)cccn2c1N(C)C(C)=O	.	.	1.7%	.	.	.
O=C1CCCC2=C1C1(CCSC1)N=C(Nc1nc3ccccc3o1)N2 (centres undefined)	.	-2.1%	.	.	.	.
NC(N)=NCCCCN=C(N)N	2.7%[59 µM]	.	.	.	.	-14.7%
O=C(NCC1CCCO1)C(c1ccc(F)cc1)N(CC1CCCO1)C(=O)c1ccc(-c2ccccc2)[nH]1 (centres undefined)	.	-26.1%	-6.6%	39.8µM*	20.1%	-14.8%
COCCCN1C(=O)C(CC(=O)NCCCN(C)C)CC(C(=O)N2CCOCC2)=C1C (centres undefined)	.	.	-6.9%	.	.	.
COc1ccccc1NC(=O)C12CCC(C)(C(=O)C1)C2(C)C (centres undefined)	0.9%	-15.5%	26.7µM*	-14.0%	-12.4%	5.1%
CCOC(=O)CCCNC(=O)c1cncc(O)c1	56.2µM*	-17.5%	-7.3%	?	31.6%	16.5%
OCc1ccc(-c2cncc3nccn23)cc1	.	.	0.1%	.	.	.
COc1ccccc1C(CNc1ccc(S(=O)(=O)N2CCCC2)cc1[N+](=O)[O-])N(C)C (centres undefined)	-49.0%	?	0.1%	?	?	8.8%
O=C(c1ccc2c(c1)OCCO2)N(Cc1cccnc1)c1nc2c(Cl)cccc2s1	-35.9%[59 µM]	-31.8%	.	-17.8%	2.8%[57 µM]	.
CC(Sc1nnc(-c2ccc(O)cc2)o1)C(=O)Nc1cccc2ccccc12 (centres undefined)	12.6µM*	-18.9%[57.1 µM]	-25.3%	-30.2%	-3.7%	-11.7%
CCN(CC)c1ccc(S(=O)(=O)N2CCOCC2)cc1NC(=O)CN1CCN(Cc2ccccc2)CC1	?	17.8µM*	-1.4%	22.4µM*	?	79.4µM*
Cc1cccc2cc(CN(Cc3ccco3)C(=O)c3ccncc3)c(=O)[nH]c12	-8.2%[12.7 µM]	-8.0%	-5.0%	1.9%	34.1%	50.1µM*
O=C(c1cccc(F)c1)N1CCC2(CC1)CCN(c1ccccn1)CC2	3.2%[12.7 µM]	.	.	.	.	12.3%
Cc1ccc(OCc2cn3cccnc3n2)cc1	-1.9%[59 µM]	-8.3%	1.7%	89.1µM*	34.5%	12.2%
O=Cc1cc(Cl)ccc1OCCN1CCC(Cc2ccccc2)CC1	25.1µM*	20µM*	-6.9%	?	?	-23.7%
COc1ccccc1/C=c1\sc2nc(-c3ccccc3OC)nn2c1=O	.	-13.2%	-9.8%	-25.8%	17.2%	-35.7%
COc1ccccc1COCC(O)CNCCc1ccc(C(F)(F)F)cc1 (centres undefined)	3.98µM*	79.4µM*	-3.2%	25.1µM*	-22.1%	?
O=C(O/N=C(\c1ccccc1)c1ccccn1)c1ccc(Cl)c(Cl)c1	3.55µM*	-17.1%	-1.2%	0.0%	45.8%	1.6%
SMILES	G9a block	JMJD2A Tudor	PLK1 PBD inh	BAZ2B block	HP1b binding inh	Sfp PPTase inh
COc1cccc(N2CCN(C(=O)c3cc(C)oc3C)CC2)c1	?	-27.1%	-5.8%	-1.4%	-8.3%	.
COc1cccc(N=Nc2c(=O)[nH]n3c(C)cc(C)nc23)c1	-12.0%[59 µM]	?	0.7%	-31.3%	-9.8%	-24.8%
O=C(Nc1nc2c(s1)CN(Cc1ccccc1)CC2)c1c(F)cccc1F	8.91µM*	50.1µM*	21.2µM*	.	-8.1%	-5.6%
COc1ccccc1NC(=O)NNC(=O)CCN1CCOCC1	?	-6.8%	-6.5%	18.3%	48.1%	13.1%
CCc1ccc(CC(=S)N2CCOCC2)cc1	3.9%	-4.2%	-18.2%	0.6%	61.0%	8.3%
O=C1Oc2ccccc2C(=O)C1C(CC(O)c1ccc(-c2ccc(Br)cc2)cc1)c1ccccc1 (centres undefined)	?	.	.	.	.	18.4%
N#Cc1cc([N+](=O)[O-])ccc1NC(=O)CSc1n[nH]c(=O)[nH]c1=O	.	-11.0%	-1.9%	.	28.9%[57 µM]	.
O=C(NC(=S)NNC(=O)c1ccco1)c1ccccc1	25.1µM*	-28.8%	-27.3%	4.3%	18.6%	6.1%
CCN(CC)c1ccc(NC(=O)C2=CCN(S(=O)(=O)c3ccc(F)cc3)CC2)c(C)c1	11.2µM*	?	-10.6%	?	-6.6%	-4.7%
O=C(CSc1nnc(C2COc3ccccc3O2)o1)N1CCOCC1 (centres undefined)	?	5.5%	-1.1%	8.2%	36.8%	5.7%
COC(=O)C1=C(O)/C(=C\c2cc(C)n(-c3ccccc3F)c2C)N=C1C	?	-12.5%	-22.1%	56.2µM*	11.7%	4.3%
CCCCN1C(=O)C(O)=C(C(C)=O)C1c1ccccc1[N+](=O)[O-] (centres undefined)	?	-27.1%	-21.1%	?	42.1%	17.8µM*
Cc1cc(C(=O)Nc2sc3c(c2C#N)CCC3)no1	?	-33.5%	?	-31.2%	1.1%	6.5%
COc1cc2nc(=S)n3[nH]c(CCn4c(C)nc5ccccc54)nc3c2cc1OC	?	?	-10.8%	-6.1%	64.3%	?
CCCCC[C@H](O)/C=C/[C@H]1CCC(=O)[C@@H]1CCCCCCC(=O)N1CCCCC1CO (some centres undefined)	-12.2%[2.33 µM]	-7.7%	-3.8%	-2.2%	17.6%	6.2%
COc1cc(OC)c2c(-c3cccc(-c4ccc(F)c(Cl)c4)c3)cc(=O)oc2c1	.	-15.8%	-5.2%	.	30.6%	.
CCC(NC(=O)Nc1cc(Cl)ccc1OC)c1c(-n2cccc2)sc2c1CCN(C)C2 (centres undefined)	15.8µM*	?	.	?	?	.
CCOC(=O)C1=C(CN2CCN(c3cc(C)ccc3C)CC2)NC(=O)NC1c1ccc(Cl)cc1 (centres undefined)	?	?	.	.	8.9%	.
COc1ccc2c(Cl)c(C(=O)N/N=C/c3ccc4c(c3)OCO4)sc2c1	1.6%[12.7 µM]	-31.1%	6.1%	-1.0%[57.1 µM]	-4.4%	?
Cc1nc(C)c(C(=O)O)c(-c2ccsc2)c1C(=O)O	50.1µM*	-15.2%	-3.5%	-5.0%	10.1%	5.3%
CCOc1ccc(NC(=O)c2cnn(-c3ccc(C)c(Cl)c3)c2C2CCNCC2)cc1	-1.3%[59 µM]	-29.1%	.	1.1%[57.1 µM]	20.5%	.
N/C(Cc1ccc(Cl)cc1Cl)=N\OC(=O)c1ccc(Br)o1	47.8%[12.7 µM]	4.9%	-7.9%	-18.7%	32.8%	6.5%
